What all share (test): NCI-60 one-dose screen, 48 h (100 = growth as untreated, 0 = no growth, -100 = all killed)
Holding throughout (conditions): 10 µM unless noted

Test [1] deals with RPMI-8226 leukemia.
Test [2] deals with OVCAR-8 ovarian.
Test [3] deals with OVCAR-5 ovarian.
For test [4], the system named is OVCAR-4 ovarian.
Test [5] concerns SK-OV-3 ovarian.
In test [6] the test system is OVCAR-3 ovarian.
The test system of test [7] is HS 578T breast.
The subject of test [8] is NCI/ADR-RES ovarian.
Test [9] deals with T-47D breast.
For test [10], the system named is MDA-MB-435 melanoma.
Test [11] has as its system SW-620 colon.
Test [12] relates to MCF7 breast.
The test system of test [13] is HCT-116 colon.
Test [14] concerns HCC-2998 colon.
Test [15] concerns KM12 colon.
Test [16] concerns BT-549 breast.

About 83,000 compounds went through this panel and 20% of them were active in at least one assay; those are over-represented in the sample as a whole.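 Cells were grown in 96-well plates and exposed to the test compound at a single concentration for 48 hours; results are reported as percent growth, with values below 10 considered active.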 Unmarked numbers belong to inactive results. The source made the active and inactive calls.

On to `C[n+]1ccc(Nc2ccc(NC(=O)c3ccc(Nc4cc[n+](C)c5ccc(N)cc45)cc3)cc2)cc1`, for which the growth in [1] is 68.1%; in test [2], 94.8%; in test [3] it was 90.6%; in [4], 103%; in [5] it was 99.1%; in test [6], 115%. For the same compound, the growth in test [7] was 108%; in [8], 99.4%; in test [9] it was 102%; in test [10] it was 88.7%; in [11], 105%; in test [12], 96.2%. Further, the growth in [13] is 95%; in test [14], -27.7% (active); in test [15] it was 109%.
`O=C1Nc2ccccc2C12Nc1cc(Cl)ccc1S2` (stereo unspecified): the growth was 42% in [1]; 104% in test [2]; 104% in test [3]; 70.4% in test [4]; 70.9% in test [5]; 76.3% in test [6]. Moreover, the growth in test [7] is 135%; in test [8], 97.2%; in test [9] it was 42.4%; in [16] it was 76.2%; in test [10] it was 95.4%; in test [11] it was 120%. For the same compound, the growth in test [12] is 59.7%; in [13] it was 84.5%; in [14], 110%; in [15] it was 80.4%.
In the case of `COc1ccc(/C=N\Nc2ccc([N+](=O)[O-])cn2)cc1OC`, the growth in test [1] was 40%; in test [2], 14.6%; in test [3], 22.2%; in test [4], -56.6% (active); in [5], 36.8%; in test [6], 47%. Also, the growth in test [7] was 47.8%; in test [8] it was 65%; in [9] it was -7.26% (active); in [10], 72.9%; in test [11], 61.5%; in test [12], 74.7%. Further, the growth in test [13] is 17.1%; in test [14], 99.7%; in [15], 44.1%.
For the compound `O=C(Nc1ncc([N+](=O)[O-])s1)c1cccc([N+](=O)[O-])c1`, the growth in test [1] is -6.2% (active); in [2], 43.1%; in test [3], 87.6%; in test [4], 40.5%; in [5] it was 64.1%; in [6] it was 21.3%. For the same compound, the growth in [7] was 49.2%; in test [8], 39.9%; in test [9] it was 24.7%; in test [16], 35.8%; in test [10], 31.4%; in test [11] it was 73.4%. The growth is 50.7% in test [12], 34.1% in test [13], 28.7% in test [14] and 62.9% in test [15].
For the compound `CC(C)[C@]12O[C@H]1[C@@H]1O[C@]13[C@]1(O[C@H]1C[C@H]1C4=C(CC[C@@]13C)C(=O)OC4)[C@@H]2OC(=O)CN(C)C`, the growth was 14.7% in test [1]; 14.9% in test [2]; 26.7% in test [3]; 21.1% in test [4]; 52.1% in test [5]; -1.74% (active) in test [6]. Besides, the growth in [7] was -0.647% (active); in [8] it was -5.71% (active); in test [9], 27.2%; in [16] it was -18.2% (active); in test [10], -76.4% (active); in [11], 0.523% (active). The growth in test [12] is 18.1%; in [13] it was 4.59% (active); in [14], -37.2% (active); in test [15], 2.83% (active).
Turning to `O=C(Nc1cccc2ccccc12)c1cc2c(cc1Br)OCO2`, the growth is 66.1% in test [1]; 106% in test [2]; 96.8% in [3]; 83.5% in [4]; 80.9% in [5]; 104% in test [6]. Moreover, the growth in test [7] was 125%; in [8], 92.5%; in test [9], 83.9%; in test [16], 61%; in test [10], 111%; in test [11] it was 100%. Moreover, the growth in test [13] was 236%; in [14], 97.3%; in [15] it was 103%.
In the case of `O=c1ccn(C2OC(CO)C(O)C2F)c(=O)[nH]1` (stereo unspecified), the growth in test [1] was 106%; in [2], 115%; in [3], 94%; in test [4], 110%; in test [5], 114%; in [6] it was 109%. For the same compound, the growth in test [7] was 140%; in test [8], 98.5%; in [9], 90%; in test [16], 115%; in [10], 107%; in test [11], 102%. Further, the growth in test [12] was 104%; in test [13], 108%; in [14], 97.8%; in test [15] it was 111%.
As for `Nc1nonc1-c1nc2ccccc2n1CC(=O)Nc1ccc2c(c1)COC2=O`, the growth in test [1] is 99.1%; in test [2] it was 94.3%; in test [3], 94%; in test [4], 93%; in test [5], 90.9%; in test [6] it was 94.2%. In addition, the growth in test [7] is 65.9%; in test [8] it was 85.6%; in test [9], 85.8%; in test [16], 81.3%; in test [10], 5.9% (active); in test [11], 59.1%. The growth in test [13] was 74.1%; in test [14], 92.3%; in test [15], 64.4%.
As for `CC[N+](C)(CC)CCCC(C)Nc1ccnc2cc(Cl)ccc12` (stereo unspecified), the growth in test [1] is 106%; in test [2] it was 100%; in test [3], 119%; in test [4], 112%; in test [5], 111%; in [6], 101%. Besides, the growth in [7] is 104%; in [8], 112%; in test [9] it was 101%; in test [16] it was 117%; in test [10] it was 108%; in test [11], 106%. Moreover, the growth in test [12] was 96.4%; in test [13], 110%; in test [14] it was 119%; in test [15], 102%.
`Oc1[nH]c2ccccc2c1/C=c1/ccc2c(c1)N=C(c1cc(F)cc(F)c1)N=2`: the growth in [1] was 27.5%; in [2], 76.9%; in test [3], 85%; in [4], 57.8%; in test [5] it was 85%; in test [6], 55.9%. Further, the growth in test [7] is 69.4%; in [8], 61.4%; in test [9], 40.3%; in test [16], 40.4%; in [10], 25.2%; in test [11] it was 36.4%. The growth is 25.1% in test [12], 28.7% in [13], 81.1% in [14] and 34% in test [15].

These data come from PubChem BioAssay (NCI).
